Shown are actives, neighbours in structure and some others; about 2.9% of the full set was active somewhere.
Nrf2 ARE act: activates Nrf2 signaling; AREc32 ARE-luciferase reporter (MCF7-derived line), luminescence, 24 h; Potency, µM (top dose mostly 46.1 µM), without a hit: top-dose activation, hits mostly activators; 0.31% of 410,000 active; AID 624171; note: % of control where 0% means no effect; nearly all actives have a fitted effect of over 65% in size
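ARE-driven firefly luciferase activity in AREc32 cells measured after a 24 hr compound exposure at 37 deg C, using Steady-Glo reagent and a 30 min room-temperature hold.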
A549 viability: counter-screen for Nrf2 inhibitors: cytotoxicity in A549 cells; A549 ARE-Fluc cells, CellTiter-Fluor viability, 18-24 h; Potency, µM (series often up to 46 µM), inactives show top-dose activity change, negative = cytotoxicity, most hits filed as inhibitors; 0.16% of 390,000 active; note: % is set by controls: 0 for no effect and ±100 for the full control effect
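A549 ARE_Fluc cells in 5% FBS OPTI-MEM were exposed to compounds in concentration-response for 18-24 h at 37 deg C. Viability was read by CellTiter-Fluor fluorescence (Ex 405/Em 525) after 30 min, before the luciferase read.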
Nrf2 block: blocks Nrf2 signaling; A549 ARE-Fluc reporter, luciferase luminescence, 18-24 h; Potency, µM (series often up to 46 µM), without a hit: at the highest dose activity change, negative = inhibition, usual class: inhibitors; 2.1% of 360,000 active; AID 504444; note: % is set by controls: 0 for no effect and ±100 for the full control effect; nearly all actives have a fitted effect of over 60% in size
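A549 ARE_Fluc cells (5000/well, 5% FBS OPTI-MEM) pre-incubated 2 h, then treated with compounds 18-24 h at 37C/5% CO2 in concentration-response. CellTiter-Fluor viability read first; BugLite luciferase luminescence after 15 min at room temperature gives Nrf2 activity.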
S2 tox: reduces viability in counter-screen for ATXN expression inhibitors | S2 cells (HEK-293 line with an ATXN2-luciferase reporter) viability, CellTiter-Fluor protease fluorescence, 24 h | Potency, µM (series often up to 56.7 µM), hits mostly cytotoxic | 0.49% of 400,000 active; note: nearly all actives have a fitted effect of over 40% in size
ATXN2 expr inh: ATXN2 expression inhibition; HEK-293 ATXN2-luciferase reporter, luminescence, 24 h; Potency, µM (titrated, usually from 57 µM), inactives show at the highest dose activity change, negative = inhibition, usual class: inhibitors; 0.72% of 360,000 active; note: % is set by controls: 0 for no effect and ±100 for the full control effect; nearly all actives have a fitted effect of over 55% in size
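ATXN2-luciferase reporter cells (luciferase flanked by upstream and downstream ATXN2 gene portions) were treated 24 h at 37 °C with compounds at up to 57 uM. SteadyGlo luminescence gave expression; GF-AFC fluorescence gave viability.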
* = called active by the depositor; i = inactive; ? = inconclusive; . = no result shown; ! = not confirmed by another sample; [ ] = remark or other dose. Calls come from the whole dose curve; as a rule, active = well fitted curve in the direction sought with a large enough effect; inconclusive = small, poorly fitted or top-dose-only effect, or another doubt; inactive = no such curve, though single readings can be large; an effect the other way counts as inactive or inconclusive. Potency is the fitted concentration of half-maximal effect.

SMILES	Nrf2 ARE act	A549 viability	Nrf2 block	S2 tox	ATXN2 expr inh
O=C(COc1ccc(Cl)cc1)N/N=C/c1cccc2cccnc12	4%	-8%	?	i	25µM*
O=Cc1s/c(=N\S(=O)(=O)c2ccccc2)n(CCCCl)c1Cl	-3%	?	?	5µM*	?
CCCOc1ccc2c(c1)CC[C@@H]1[C@@H]2CC[C@]2(C)C(OC)CC[C@@H]12 (some centres not stated)	.	.	.	i	1%
Cc1ccc(-n2nnnc2Sc2ccc(S(=O)(=O)NCCN(C)C)cc2[N+](=O)[O-])cc1	?	6.5µM*	10µM*	?	?
O=C(Nc1nnc(C2CC2)s1)c1ccc(Cl)c(S(=O)(=O)N2CCc3ccccc3C2)c1	0%	-4%	23µM*	i	-18%
CCCn1c(=O)c2sccc2n2c(CCCC(=O)NCc3ccccc3)nnc12	3%	1%	-9%	.	.
O=C(c1cccc(S(=O)(=O)N2CCN(c3ccccc3)CC2)c1)N1CCCC(C(F)(F)F)C1 (configuration not stated)	-1%	-19%	13µM*	?	-28%
CN[C@@H]1[C@@H](O)[C@@H](O[C@@H]2[C@@H](O)[C@H](OC3OC(CN)=CCC3N)[C@@H](N)C[C@H]2N)OC[C@]1(C)O (some centres not stated)	.	.	.	i	.
O=C(Nc1cccc2cccnc12)c1ccc(F)cc1	13µM*	1%	?	.	.
CC(=O)O[C@H]1C(=O)[C@@]2(C)[C@H]([C@H](OC(=O)c3ccccc3)[C@]3(O)C[C@H](OC(=O)[C@H](O)C(NC(=O)c4ccccc4)c4ccccc4)C(C)=C1C3(C)C)[C@]1(OC(C)=O)CO[C@@H]1C[C@@H]2O (some centres not stated)	0%	?	?	?	-25%
CCOC(=O)C(C(=O)OCC)c1cc(Br)c2noc3c2c1C(=O)c1ccccc1-3	3%	?	-18%	20µM*	11µM*
Cc1c(C(=O)NCC2CC2)sc2ncnc(NCCN3CCCCC3)c12	.	.	.	i	.
O=C(c1ccc(C(=O)N2CCC(N3CCCC3)CC2)c(Nc2ccccc2)c1)N1CCC(N2CCCC2)CC1	.	.	.	.	-7%
Fc1ccc(-c2noc3ncnc(NCCc4ccc(Cl)cc4)c23)cc1	-1%	2%	?	i	-7%
Cc1cc(C(=O)COC(=O)c2ccccc2O)c(C)n1Cc1cccs1	-3%	?	6.5µM*	i	0.71µM*
O=C(C=Cc1ccccc1O)c1ccccc1O	14µM*	-1%	5%	?	-24%
CC(C)(CNc1ccc(S(=O)(=O)C(F)(F)F)cc1[N+](=O)[O-])N1CCOCC1	-1%	1%	23µM*	i	-25%
COc1ccc(C(=O)N/N=C/C(Br)=C/c2ccccc2)cc1	16µM*	-4%	-13%	i	3%
Cc1ccc(S(=O)(=O)N2CCN(c3nc(-c4ccnnc4)nc4ccccc34)CC2)cc1	.	8%	6%	.	.
CCC(=O)NC(c1ccco1)c1cc(Cl)c2cccnc2c1OC (configuration not stated)	1%	-3%	-7%	i	1%
Cc1ccc([N+](=O)[O-])cc1S(=O)(=O)N(C)N=Cc1cnc2ccc(Br)cn12	.	.	.	.	0.049µM*
CC1(C)[C@H]2CC[C@]3(C)[C@@H](C(=O)C=C4[C@@H]5C[C@@](C)(C(=O)O)CC[C@]5(C)CC[C@]43C)[C@@]2(C)CC[C@@H]1O	.	.	.	.	0%
CCCCC(=O)NC(c1ccco1)c1cc(Cl)c2cccnc2c1O (configuration not stated)	0%	-19%	?	.	?
Cc1c(C#N)c(O)n(CCO)c(=O)c1N=Nc1ccc(S(N)(=O)=O)cc1	0%	15µM*	-18%	?	-10%[11.3 µM]
COc1ccc(OCC(=O)N/N=C/c2cccc3cccnc23)cc1	3%	-3%	-19%	i	?
SMILES	Nrf2 ARE act	A549 viability	Nrf2 block	S2 tox	ATXN2 expr inh
Nc1nc(=S)c2[nH]cnc2[nH]1	-1%	-19%	?	?	4µM*!
CNC(=O)c1cc(Oc2ccc(NC(=O)Nc3cc(C(C)(C)C)nn3-c3ccc4ncccc4c3)c(F)c2)ccn1	.	.	.	.	1.4µM*
CCCCCCCCCC[n+]1cccc2c3ccccc3ccc21	-3%	2%	-12%	?	0.67µM*
Cc1ccc(NC(=O)CSc2cn(CC(=O)N3CCCC3)c3ccccc23)cc1Cl	0%	-1%	?	.	.
NCCCC[C@H](NC(=O)[C@@H]1CCCN1C(=O)[C@@H]1CSSC[C@H](N)C(=O)N[C@@H](Cc2ccccc2)C(=O)N[C@@H](Cc2ccccc2)C(=O)N[C@@H](CCC(N)=O)C(=O)N[C@@H](CC(N)=O)C(=O)N1)C(=O)NCC(N)=O	.	.	.	i	.
COc1ccc(C=CC(=O)Nc2ccccc2C(=O)O)cc1OC	.	.	.	.	0.97µM*
Cc1cc(-c2ccc(S(=O)(=O)Nc3ccccc3C)cc2)on1	0%	0%	?	.	.
CCC(O)CNC(=O)NC(=C(Cl)Cl)c1ccc(C)c(F)c1 (configuration not stated)	?	-14%	18µM*	i	-2%
O=C(N/N=C/C(Br)=C\c1ccccc1)c1n[nH]c2c1CCC2	14µM*	-9%[1.84 µM]	?	?	?
Cc1cc(N/N=C/c2ccc(O)c(C)c2O)nc(-c2ccccc2O)n1	-2%	?	?	16µM*	?
Cc1ccc(NC(=O)CCn2c(=O)c3cccn3c3ccccc32)cc1Cl	3%	4%	11%	.	.
N=c1c2c(ncn1CCCO)Oc1c(ccc3ccccc13)C2c1ccccc1 (configuration not stated)	8%	-22%	-15%	14µM*	.

From PubChem BioAssay
